Results reported in PubChem BioAssay AID1053125 (Broad Institute, 2014).
Entries with a potency or affinity are not part of this list. Calls of active or inactive are those of the source.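 Rule for the calls: active = viability loss whose fitted half-maximal concentration is at most twice the top valid tested dose; inconclusive = flat curve with 30 to 70% loss, or poor fit; inactive = the rest.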

Assay: viability loss in HepG2 liver cells – cell-based, ATP luminescence, cherry-pick, set 6, cytotoxicity control, dose response (AID 1053125);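 note: negative values mean loss of viability signal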
Conditions: ATP luminescence (CellTiter-Glo), 72 h; series mostly up to 26 µM; activity change, negative = cytotoxicity: at the top concentration

SMILES	activity change, negative = cytotoxicity
COCCCn1c(=N)c(C(=O)NC2CCCCC2)cc2c(=O)n3ccccc3nc21	-7.84% (inactive)
Cc1ccc(-c2nc3ccsc3c(=O)[nH]2)cc1	-13.5% (inactive)
COCc1cc(C)nc(SCC(=O)Oc2ccc(Cl)cc2)c1C#N	-0.038% (inactive)
CC(=O)c1cccc(-c2ccnc3c2CC(C(=O)NCc2ccc(F)c(F)c2)O3)c1 (centres undefined)	2.47% (inactive)
N=c1oc2cc(O)ccc2cc1C(=O)Nc1ccc(Br)cc1	-15.2% (inactive)
COc1ccc(C2C3=C(CC(C)(C)CC3=O)N(C)C3=C2C(=O)CC(C)(C)C3)cc1	4.57% (inactive)
CCOc1ccc2nc(NCCCNC(=O)c3cc(OC)c(OC)c(OC)c3)c(C#N)cc2c1	-2.45% (inactive)
COc1ccc(CCNC(=O)CSc2cn(Cc3cccc(C)c3)c3ccccc23)cc1OC	30.9% (inactive)
Cc1cccn2c(=O)c(/C=C(\C#N)C(=O)NC3CCS(=O)(=O)C3)c(N3CCC(C(N)=O)CC3)nc12 (centres undefined)	-0.312% (inactive)
Cc1cc(=O)oc2cc(OC(=O)c3cncc(Br)c3)ccc12	4.96% (inactive)
CCN(CC)CCN1C2=C(C(=O)CC(C)(C)C2)C(c2cccc(F)c2)C2=C1CC(C)(C)CC2=O	-3.85% (inactive)
CCCOc1ccc(NC(=O)c2c(-c3ccccc3)noc2C)cc1	-6.96% (inactive)
O=C(C1=NN(c2ccccc2)C2C(=O)N(c3ccccc3)C(=O)C12)c1ccccc1 (centres undefined)	16.3% (inactive)
CC(=O)NNc1cc(N2CCOCC2)nc(N2CCOCC2)n1	6.7% (inactive)
Cc1c(C=O)c2ccccn2c1C(=O)c1cccs1	1.65% (inactive)
CCCCN(CCCC)CC(O)Cn1c2ccccc2c(=O)c2ccccc21 (centres undefined)	-21.4% (inactive)
Cc1c(Nc2c3ccccc3nc3ccccc23)c(=O)n(-c2ccccc2)n1C	-6.17% (inactive)

SMILES	activity change, negative = cytotoxicity
CCN(CC)CCNC(=O)c1sc2nc(-c3ccccc3)cn2c1C	-8.94% (inactive)
CN1c2ccc(Cl)cc2C(=O)NC1C1CC=CCC1 (centres undefined)	-1.75% (inactive)
COc1ccc(C2C3=C(CCCC3=O)N(CC(=O)O)C3=C2C(=O)CCC3)cc1	-6.11% (inactive)
COc1ccc(S(=O)(=O)N2CCCC2CNC(=O)C(=O)NC2CCCC2)cc1 (centres undefined)	-7.24% (inactive)
C/C(=N\NC(=O)CC#N)c1cc2ccc(O)cc2oc1=O	2.89% (inactive)
N=c1oc2cc(O)ccc2cc1C(=O)Nc1nc2ccccc2s1	-0.66% (inactive)
Cc1cccn2c(=O)c3cc(C(=O)NCC4CCCO4)c(=N)n(CC4CCCO4)c3nc12 (centres undefined)	1.16% (inactive)
COc1ccc(Br)c(Cn2c(C)c(C(=O)NCc3ccc4c(c3)OCCO4)sc2=O)c1	-12.5% (inactive)
CC(=O)c1cc2c(ccc3ccccc32)oc1=O	-0.955% (inactive)
O=C(CCCn1c(=O)c2sccc2n(Cc2cc(=O)n3ccccc3n2)c1=O)NCc1ccco1	-8.29% (inactive)
CCCN1CCN(C(=O)c2ccc(CS(=O)c3ccc(Br)cc3)o2)CC1 (centres undefined)	4.12% (inactive)
CSC1=NSC2=NC(=O)/C(=C/c3coc4ccc(O)cc4c3=O)C(=N)N12	-14.4% (inactive)
O=C(O)c1ccc(N/N=C/c2ccc(-c3ccccc3Cl)o2)cc1	-1.29% (inactive)
CCC(C)NC(=S)N1CCN(Cc2ccc3c(c2)OCO3)CC1 (centres undefined)	8.46% (inactive)
O=c1oc2cc(O)ccc2cc1S(=O)(=O)c1ccccc1	-3.94% (inactive)
CC(C)N1CCc2c(sc(NC(=O)Cc3ccccc3)c2C#N)C1	8.38% (inactive)
CCOc1ccccc1N=c1oc2cc(O)ccc2cc1C(=O)NCC1CCCO1 (centres undefined)	-13% (inactive)
